This is an account of results in PubChem BioAssay AID827 (SRMLSC, 2007).

Each structure is given as a SMILES string. Out of some 140,000 compounds screened, about 1,700 (1.2%) were called active. Only a selection was taken, and actives are over-represented in it overall. Values without a mark were called inactive.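 Rule for the calls: active = viability at or below a set limit, 4 SD under the median of all tested compounds (cut at about 3.7% in these data); inactive = the rest.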

The nature of this assay: growth suppression of PTEN-null HCT116, primary screen, cell-based, CellTiter-Glo (AID 827).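 Note: PTEN knockout HCT116 line with beta catenin targeted HCT116 as companion control.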 Conditions: 60 h, at 10 µM, active compounds read low.
By viability is commonly meant a read-out of living cells in per cent, often relative to untreated cells. For the compound `CN(C)c1ccc(/C=C2\CC3C4CC=C5CC(O)CCC5(C)C4CCC3(C)C2=O)cc1` (stereo not given), the viability was 2.86% (active).

Consider `O=c1[nH]c(=S)n(C2CC2)c(O)c1/C=N/N1CCOCC1`, for which the viability was 95.3%.

Turning to `CCCCC(=O)N/N=C/c1c(O)n(CC)c(=S)n(CC)c1=O`, the viability was 11.8%.

`Cc1cccc(-n2c(O)c(/C=N/N3CCOCC3)c(=O)[nH]c2=S)c1`: the viability is 108%.

For the compound `CN(C)CC1CCCCC1OC(=O)c1ccc(Cl)c(Cl)c1` (stereo not given), the viability was 82.2%.
